Consider 19 compounds from ChEMBL document CHEMBL1961873, “Compounds: GSK PKIS; Assays: Nanosyn kinase panel” (2012).

One may read the inhibition as the change of the read-out against control, counted positive when it falls.

For assay [1], the target named is Tyrosine-protein kinase Fyn (Homo sapiens) (UniProt P06241). The note with it: at 1 µM.
In assay [2] the target is Tyrosine-protein kinase HCK (Homo sapiens) (UniProt P08631). The note with it: at 0.1 µM.
For assay [3] the target is unchanged. The note with it: at 1 µM.
Assay [4] has as its target Insulin-like growth factor 1 receptor (Homo sapiens) (UniProt P08069). The note with it: at 0.1 µM.
The target is the same in assay [5]. The note with it: at 1 µM.
The target of assay [6] is Insulin receptor (Homo sapiens) (UniProt P06213). The note with it: at 0.1 µM.
Chain of Insulin receptor (Homo sapiens) (P06213 28-758 limits assumed): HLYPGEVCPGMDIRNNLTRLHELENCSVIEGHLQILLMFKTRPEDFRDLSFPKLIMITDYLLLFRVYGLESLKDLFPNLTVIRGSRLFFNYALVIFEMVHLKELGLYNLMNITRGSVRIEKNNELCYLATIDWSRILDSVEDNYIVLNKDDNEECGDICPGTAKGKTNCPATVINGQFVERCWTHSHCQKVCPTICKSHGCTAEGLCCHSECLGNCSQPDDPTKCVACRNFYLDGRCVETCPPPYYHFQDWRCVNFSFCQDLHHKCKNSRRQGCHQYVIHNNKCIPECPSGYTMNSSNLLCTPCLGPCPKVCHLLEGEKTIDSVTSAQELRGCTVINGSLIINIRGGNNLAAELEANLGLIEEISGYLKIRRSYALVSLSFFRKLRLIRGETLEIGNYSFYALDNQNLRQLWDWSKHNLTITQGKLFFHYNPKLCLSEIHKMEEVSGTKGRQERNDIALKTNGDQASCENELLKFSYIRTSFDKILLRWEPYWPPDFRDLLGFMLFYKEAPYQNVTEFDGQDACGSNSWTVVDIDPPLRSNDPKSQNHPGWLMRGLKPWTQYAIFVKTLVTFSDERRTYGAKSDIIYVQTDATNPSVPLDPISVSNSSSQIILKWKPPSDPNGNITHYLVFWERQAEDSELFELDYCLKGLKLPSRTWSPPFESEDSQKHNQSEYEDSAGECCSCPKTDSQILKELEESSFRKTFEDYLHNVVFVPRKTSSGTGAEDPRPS
Chain of Insulin receptor (Homo sapiens) (P06213 763-1382 limits assumed): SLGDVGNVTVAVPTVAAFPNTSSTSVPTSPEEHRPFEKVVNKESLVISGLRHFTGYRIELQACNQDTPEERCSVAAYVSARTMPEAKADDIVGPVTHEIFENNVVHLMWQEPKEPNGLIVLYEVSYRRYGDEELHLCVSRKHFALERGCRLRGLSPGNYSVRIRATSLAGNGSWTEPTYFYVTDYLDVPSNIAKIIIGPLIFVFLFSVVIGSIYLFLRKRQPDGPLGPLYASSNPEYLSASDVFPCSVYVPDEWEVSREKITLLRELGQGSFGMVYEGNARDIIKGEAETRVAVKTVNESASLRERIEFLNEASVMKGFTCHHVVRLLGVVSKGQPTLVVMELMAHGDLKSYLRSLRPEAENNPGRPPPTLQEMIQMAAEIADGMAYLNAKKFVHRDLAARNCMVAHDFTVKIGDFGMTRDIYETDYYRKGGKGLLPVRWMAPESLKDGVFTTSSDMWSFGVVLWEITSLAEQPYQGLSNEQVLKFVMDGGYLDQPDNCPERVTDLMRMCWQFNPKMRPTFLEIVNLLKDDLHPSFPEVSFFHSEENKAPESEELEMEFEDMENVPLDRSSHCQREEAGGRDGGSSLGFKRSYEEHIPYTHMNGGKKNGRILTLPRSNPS
Assay [7] has the same target. The note with it: at 1 µM.
Assay [8] deals with Insulin receptor-related protein (Homo sapiens) (UniProt P14616). The note with it: at 0.1 µM.
Chain of Insulin receptor-related protein (Homo sapiens) (P14616 27-742 limits assumed): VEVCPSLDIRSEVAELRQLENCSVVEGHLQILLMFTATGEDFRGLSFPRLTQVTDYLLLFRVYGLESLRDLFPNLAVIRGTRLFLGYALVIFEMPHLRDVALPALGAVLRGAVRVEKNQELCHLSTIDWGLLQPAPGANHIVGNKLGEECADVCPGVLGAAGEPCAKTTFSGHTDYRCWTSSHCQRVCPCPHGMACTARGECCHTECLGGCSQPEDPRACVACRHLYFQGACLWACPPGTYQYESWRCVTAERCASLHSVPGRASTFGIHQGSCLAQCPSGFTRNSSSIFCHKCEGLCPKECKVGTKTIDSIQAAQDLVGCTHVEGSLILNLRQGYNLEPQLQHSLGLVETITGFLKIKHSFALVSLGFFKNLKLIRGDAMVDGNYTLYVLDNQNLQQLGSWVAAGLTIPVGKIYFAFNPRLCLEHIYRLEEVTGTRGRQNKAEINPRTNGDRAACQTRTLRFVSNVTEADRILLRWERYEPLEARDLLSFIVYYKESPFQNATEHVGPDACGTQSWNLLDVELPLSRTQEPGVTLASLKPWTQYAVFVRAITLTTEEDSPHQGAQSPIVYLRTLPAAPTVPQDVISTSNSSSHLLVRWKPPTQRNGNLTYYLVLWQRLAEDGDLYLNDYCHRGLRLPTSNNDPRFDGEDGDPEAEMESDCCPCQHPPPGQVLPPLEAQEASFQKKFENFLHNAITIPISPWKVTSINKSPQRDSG
Chain of Insulin receptor-related protein (Homo sapiens) (P14616 747-1297 limits assumed): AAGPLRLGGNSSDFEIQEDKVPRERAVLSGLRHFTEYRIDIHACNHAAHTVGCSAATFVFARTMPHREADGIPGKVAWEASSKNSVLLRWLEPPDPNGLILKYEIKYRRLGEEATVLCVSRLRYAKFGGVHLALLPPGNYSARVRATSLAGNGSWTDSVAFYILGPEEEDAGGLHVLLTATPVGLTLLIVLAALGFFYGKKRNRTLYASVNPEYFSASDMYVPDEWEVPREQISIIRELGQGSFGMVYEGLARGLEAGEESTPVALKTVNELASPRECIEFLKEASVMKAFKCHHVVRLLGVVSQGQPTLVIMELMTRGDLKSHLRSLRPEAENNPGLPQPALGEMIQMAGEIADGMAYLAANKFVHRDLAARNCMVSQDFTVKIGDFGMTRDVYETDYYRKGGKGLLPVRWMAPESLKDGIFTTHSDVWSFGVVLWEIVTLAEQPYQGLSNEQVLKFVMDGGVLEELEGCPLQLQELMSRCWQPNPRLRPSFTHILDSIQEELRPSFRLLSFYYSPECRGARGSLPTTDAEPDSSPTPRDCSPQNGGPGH
Assay [9] has the same target. The note with it: at 1 µM.
The target in assay [10] is T1, Tyrosine-protein kinase ITK/TSK (Homo sapiens) (UniProt Q08881).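 Also: mean percent inhibition of ITK from the GSK PKIS screen.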
T1 sequence (whole entry): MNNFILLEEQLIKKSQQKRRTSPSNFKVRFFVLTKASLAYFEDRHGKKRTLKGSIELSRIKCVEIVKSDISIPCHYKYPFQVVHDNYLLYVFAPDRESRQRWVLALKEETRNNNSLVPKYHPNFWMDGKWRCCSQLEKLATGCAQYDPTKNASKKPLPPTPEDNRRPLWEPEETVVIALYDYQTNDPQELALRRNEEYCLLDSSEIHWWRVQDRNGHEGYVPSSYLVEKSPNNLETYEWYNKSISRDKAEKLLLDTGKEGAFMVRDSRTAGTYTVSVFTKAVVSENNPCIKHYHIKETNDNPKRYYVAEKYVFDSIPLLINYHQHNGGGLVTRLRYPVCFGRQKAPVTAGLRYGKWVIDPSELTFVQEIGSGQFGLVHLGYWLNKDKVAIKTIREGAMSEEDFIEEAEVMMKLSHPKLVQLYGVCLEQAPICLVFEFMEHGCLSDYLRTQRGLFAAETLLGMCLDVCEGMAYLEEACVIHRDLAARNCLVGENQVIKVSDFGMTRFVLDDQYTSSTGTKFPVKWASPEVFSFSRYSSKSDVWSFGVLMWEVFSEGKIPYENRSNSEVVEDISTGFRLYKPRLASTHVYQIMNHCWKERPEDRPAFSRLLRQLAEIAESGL
The note with it: at 0.1 µM.

Chain of Tyrosine-protein kinase HCK (Homo sapiens) (P08631 2-526 limits assumed): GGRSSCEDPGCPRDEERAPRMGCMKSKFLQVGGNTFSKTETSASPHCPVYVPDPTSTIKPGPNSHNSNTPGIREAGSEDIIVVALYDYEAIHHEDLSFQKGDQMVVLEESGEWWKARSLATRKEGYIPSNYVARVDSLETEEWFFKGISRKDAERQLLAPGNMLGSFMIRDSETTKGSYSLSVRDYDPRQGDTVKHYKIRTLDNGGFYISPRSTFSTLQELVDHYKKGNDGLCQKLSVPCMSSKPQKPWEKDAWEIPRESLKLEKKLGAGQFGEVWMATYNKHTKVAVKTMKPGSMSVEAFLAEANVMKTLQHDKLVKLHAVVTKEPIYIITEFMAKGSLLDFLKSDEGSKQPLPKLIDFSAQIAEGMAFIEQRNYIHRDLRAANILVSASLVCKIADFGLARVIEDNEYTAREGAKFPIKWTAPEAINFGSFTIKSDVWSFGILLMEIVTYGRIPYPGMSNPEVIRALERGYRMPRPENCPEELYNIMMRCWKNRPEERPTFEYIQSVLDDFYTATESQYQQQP
Chain of Insulin-like growth factor 1 receptor (Homo sapiens) (P08069 31-736 limits assumed): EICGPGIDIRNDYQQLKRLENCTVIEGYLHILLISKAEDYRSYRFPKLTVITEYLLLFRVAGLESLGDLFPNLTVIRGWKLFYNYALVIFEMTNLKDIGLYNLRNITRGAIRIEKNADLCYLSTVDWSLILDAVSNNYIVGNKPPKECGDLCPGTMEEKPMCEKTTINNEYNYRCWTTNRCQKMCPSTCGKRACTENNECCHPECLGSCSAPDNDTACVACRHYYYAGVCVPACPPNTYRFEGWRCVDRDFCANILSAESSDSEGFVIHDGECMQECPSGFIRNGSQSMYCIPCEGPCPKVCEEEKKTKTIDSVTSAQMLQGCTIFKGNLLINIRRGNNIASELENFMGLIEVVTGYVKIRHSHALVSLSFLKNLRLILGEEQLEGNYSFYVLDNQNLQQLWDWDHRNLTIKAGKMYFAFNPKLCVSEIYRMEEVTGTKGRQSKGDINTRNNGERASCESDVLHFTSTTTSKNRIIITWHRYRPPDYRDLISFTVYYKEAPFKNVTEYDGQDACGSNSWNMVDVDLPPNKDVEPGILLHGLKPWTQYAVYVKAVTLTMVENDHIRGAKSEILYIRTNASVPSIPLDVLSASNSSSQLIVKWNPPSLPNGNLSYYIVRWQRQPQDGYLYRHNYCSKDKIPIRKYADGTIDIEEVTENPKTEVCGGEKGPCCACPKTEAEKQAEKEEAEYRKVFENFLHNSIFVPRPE
Chain of Insulin-like growth factor 1 receptor (Homo sapiens) (P08069 741-1367 limits assumed): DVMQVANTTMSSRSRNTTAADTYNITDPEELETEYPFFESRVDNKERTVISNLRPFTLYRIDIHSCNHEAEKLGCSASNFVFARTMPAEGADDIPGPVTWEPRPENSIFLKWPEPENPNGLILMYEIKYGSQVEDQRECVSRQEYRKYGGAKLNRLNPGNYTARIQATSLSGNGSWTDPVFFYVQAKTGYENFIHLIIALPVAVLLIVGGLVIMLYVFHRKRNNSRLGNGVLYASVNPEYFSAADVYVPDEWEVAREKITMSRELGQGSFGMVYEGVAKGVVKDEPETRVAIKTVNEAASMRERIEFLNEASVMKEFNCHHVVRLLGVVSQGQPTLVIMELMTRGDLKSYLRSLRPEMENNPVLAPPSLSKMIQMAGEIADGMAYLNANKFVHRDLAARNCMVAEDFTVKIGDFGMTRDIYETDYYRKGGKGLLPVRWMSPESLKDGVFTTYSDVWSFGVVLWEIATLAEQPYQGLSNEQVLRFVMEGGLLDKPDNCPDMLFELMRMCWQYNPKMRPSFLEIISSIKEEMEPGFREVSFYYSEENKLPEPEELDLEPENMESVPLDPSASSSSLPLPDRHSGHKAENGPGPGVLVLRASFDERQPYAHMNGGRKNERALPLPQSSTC
Chain of Tyrosine-protein kinase Fyn (Homo sapiens) (P06241 2-537 limits assumed): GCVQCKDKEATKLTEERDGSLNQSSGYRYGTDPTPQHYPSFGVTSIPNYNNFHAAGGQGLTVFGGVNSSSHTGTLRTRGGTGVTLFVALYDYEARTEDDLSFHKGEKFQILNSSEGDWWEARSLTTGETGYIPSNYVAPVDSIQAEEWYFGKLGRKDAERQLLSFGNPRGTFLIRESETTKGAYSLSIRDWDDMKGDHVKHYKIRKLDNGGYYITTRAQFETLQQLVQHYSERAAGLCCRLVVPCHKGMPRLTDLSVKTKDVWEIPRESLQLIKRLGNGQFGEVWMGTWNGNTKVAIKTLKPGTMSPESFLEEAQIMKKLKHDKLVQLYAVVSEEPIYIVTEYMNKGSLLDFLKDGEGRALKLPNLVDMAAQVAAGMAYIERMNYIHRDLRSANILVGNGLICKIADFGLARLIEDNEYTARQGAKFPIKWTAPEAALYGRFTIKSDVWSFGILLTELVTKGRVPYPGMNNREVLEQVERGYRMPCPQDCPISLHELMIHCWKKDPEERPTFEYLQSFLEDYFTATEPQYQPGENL

Regarding `NS(=O)(=O)c1ccc(N/N=C2\C(=O)Nc3ccc(Cl)cc32)cc1`, the inhibition in assay [1] was determined as 8.06%; in assay [2], 5%; in [3] it was 11.4%; in [4] it was 6.7%; in [5], 4.64%; in assay [6], 1.04%. The inhibition in [7] is 2.77%; in assay [8], 3.26%; in [9] it was 3.42%; in assay [10] it was 0.97%.

On to `CS(=O)(=O)Nc1cccc(-c2ccc3c(NC(=O)C4CC4)n[nH]c3c2)c1`, for which the inhibition in [1] is 3.25%; in assay [2], 3.53%; in assay [3], 3.03%; in [4], 1.3%; in [5] it was -1.63%; in assay [6], 2.96%. The inhibition is 4.14% in assay [7], -0.36% in assay [8], -1.26% in assay [9] and 0.53% in [10].

For the compound `Cc1cc(Cl)cc2c1NC(=O)C2=NNc1ccc(S(N)(=O)=O)cc1`, the inhibition in [1] stood at 3.01%; in [2] it was 2.49%; in assay [3], 4.3%; in [4], 2.32%; in assay [5], 0.19%; in [6], 2.78%. Besides, the inhibition in [7] was 4.18%; in [8], -0.92%; in assay [9], 1.47%; in assay [10], 1.14%.

Turning to `O=S(=O)(CCOCc1ccc(-c2ccc3ncnc(Nc4ccc(OCc5cccc(F)c5)c(Cl)c4)c3c2)o1)c1ccccc1`, the inhibition in assay [1] is 0.6%; in assay [2], 3.81%; in [3], 6.35%; in [4], 13%; in assay [5], 8.7%; in [6], 1.87%. The inhibition is 3.13% in assay [7], -2.12% in assay [8], 0.31% in [9] and -0.7% in [10].

Regarding `ON=C1CCc2cc(-c3nc(C4CCNCC4)[nH]c3-c3ccncc3)ccc21`, the inhibition in assay [1] is 0.87%; in assay [2] it was 0.2%; in assay [3], 4.24%; in assay [4], -1.78%; in assay [5], -0.56%; in assay [6] it was 1.61%. For the same compound, the inhibition in [7] is -0.75%; in assay [8], -1.51%; in assay [9], -0.82%; in [10] it was 0.74%.

Regarding `CCn1c(-c2nonc2N)nc2c(C#CC(C)(C)O)nc(OCCNC)cc21`, the inhibition is 4.65% in assay [1]; 5.42% in assay [2]; 8.69% in [3]; 5.39% in assay [4]; 3.53% in [5]; 6.39% in assay [6]. Further, the inhibition in [7] was 5.58%; in [8], 0.83%; in [9] it was 1.9%; in assay [10] it was 0.63%.

Turning to `CN(C)C(=O)O[C@@H]1CN[C@@H](C#Cc2cc3ncnc(Nc4ccc(OCc5cccc(F)c5)c(Cl)c4)c3s2)C1`, the inhibition was 3.53% in assay [1]; 1.53% in [2]; 4.13% in assay [3]; -0.74% in [4]; 0% in [5]; 0.78% in [6]. Besides, the inhibition in assay [7] is 1.75%; in assay [8], -1.28%; in assay [9], 0.29%; in assay [10], 0.62%.

`Cc1ccc(O)cc1Nc1ccnc2ccc(S(C)(=O)=O)cc12`: the inhibition in assay [1] amounted to 94.1%; in [2] it was 87.2%; in assay [3], 89.9%; in [4], 4.41%; in [5] it was 3.85%; in [6] it was 6.63%. In addition, the inhibition in assay [7] came out at 8.39%; in [8], 3.29%; in [9], 3.19%; in assay [10], 1.1%.

As to `COc1cccc(-n2ncc3c(N/N=C/c4ccc(C)cc4)ncnc32)c1`, the inhibition in assay [1] was determined as 16.5%; in assay [2], 7.32%; in [3], 16.2%; in assay [4], 5.92%; in assay [5], 22.9%; in [6], 21.4%. For the same compound, the inhibition in assay [7] was determined as 82.2%; in assay [8], 2.51%; in [9], 15.3%; in [10], 2.28%.

Turning to `NC(=O)c1sc(-n2cnc3ccccc32)cc1OCc1ccccc1Br`, the inhibition was determined as 6.19% in [1]; 4.21% in assay [2]; 7.03% in assay [3]; 1.53% in assay [4]; 3.04% in assay [5]; 3.07% in assay [6]. Also, the inhibition in assay [7] was 5.25%; in assay [8] it was 1.82%; in [9], 3.4%; in assay [10], 1.35%.

As to `O=C1Nc2ccc(-c3cccnc3)cc2C1=Cc1cc(Br)c(O)c(Br)c1`, the inhibition was determined as 10.5% in [1]; 3.63% in [2]; 11.1% in [3]; 3.8% in assay [4]; 4.14% in assay [5]; 3.63% in assay [6]. In addition, the inhibition worked out at 0.1% in assay [7], 4.28% in assay [8], 2.51% in assay [9] and 1.58% in assay [10].

Consider `CCCN1CCCC(c2ccc(Nc3nc(Nc4cc(F)ccc4C(N)=O)c4cc[nH]c4n3)c(OC)c2)C1` (stereo not given), for which the inhibition in assay [1] is 16.1%; in assay [2], 7.06%; in assay [3], 11.9%; in assay [4] it was 93%; in [5], 94.8%; in assay [6], 98.9%. Besides, the inhibition in assay [7] was found to be 96.2%; in assay [8] it was 93.7%; in assay [9], 97%; in assay [10], 2.35%.

Turning to `CS(=O)(=O)CCNCc1nc(-c2ccc3ncnc(Nc4ccc(OCc5cccc(C(F)(F)F)c5)cc4)c3c2)cs1`, the inhibition was 3.35% in [1]; 3.91% in assay [2]; 5.68% in assay [3]; 4.43% in assay [4]; 3.36% in assay [5]; 1.31% in [6]. For the same compound, the inhibition in [7] is 3.15%; in [8], -0.71%; in assay [9], 1.53%; in assay [10] it was 1.21%.

With `O=C1Nc2ccccc2/C1=C/Nc1ccc2[nH]c(=O)[nH]c2c1`, the inhibition was determined as 10.9% in assay [1]; 7.89% in assay [2]; 21.5% in assay [3]; 7.08% in assay [4]; 24.8% in assay [5]; 8.02% in [6]. The inhibition in assay [7] came out at 32.4%; in assay [8], 3.85%; in [9], 6.41%; in assay [10] it was 1.78%.

For the compound `NS(=O)(=O)c1cccc(Nc2cc(-c3ccc(F)cc3)n[nH]2)c1`, the inhibition in assay [1] was 5.32%; in assay [2], 3.23%; in assay [3], 7.76%; in assay [4], 0.35%; in assay [5] it was 1.22%; in assay [6], 0.86%. In addition, the inhibition is 1.03% in [7], 1.9% in assay [8], 2.3% in [9] and 1.67% in assay [10].

`N#Cc1c(NC(=O)c2ccccc2F)sc2c1CCCC2`: the inhibition in [1] is 3.17%; in assay [2], -1.54%; in assay [3] it was 0.95%; in assay [4], -4.1%; in assay [5] it was 0.01%; in assay [6], 1.34%. Also, the inhibition is -1.12% in [7], -1.06% in [8], -1.27% in assay [9] and -1% in assay [10].

For `COC(=O)c1cncc(/C=C/c2c(C)cc(O)cc2C)c1`, the inhibition was 20% in assay [1]; 8.77% in assay [2]; 37.5% in [3]; 2.87% in assay [4]; 2.99% in assay [5]; 3.1% in [6]. Further, the inhibition in [7] stood at 0.15%; in assay [8], 5.13%; in [9], 2.83%; in assay [10] it was 0.96%.

Regarding `Nc1ccc(C#Cc2cncnc2Nc2ccc(OCc3cccc(F)c3)c(Cl)c2)cc1`, the inhibition in [1] is 1.14%; in assay [2] it was 4.6%; in assay [3], 5.04%; in assay [4], 1.78%; in assay [5], -0.29%; in assay [6] it was 1.22%. For the same compound, the inhibition came out at 2.12% in [7], 2.27% in [8], 2.76% in assay [9] and 0.59% in assay [10].

On to `CN1CCN(C(=O)c2ccc(NC(=O)Nc3ccc(N(C)c4ccnc(Nc5ccc(CS(C)(=O)=O)cc5)n4)cc3)cc2)CC1`, for which the inhibition is 8.13% in assay [1]; 3.98% in assay [2]; 22.7% in assay [3]; 3.48% in assay [4]; 6.42% in assay [5]; 4.81% in assay [6]. For the same compound, the inhibition is 10.6% in [7], -0.19% in assay [8], 2.44% in assay [9] and 6.56% in [10].
